From PubChem BioAssay
Only some compounds are listed: those with a hit (about 8.5% of all), similar ones and a draw of the others.
Sfp inh: Sfp phosphopantetheinyl transferase inhibition; Q9F4F7; Biochemical Sfp PPTase activity, qHTS; Potency, µM, inactives show largest response in the series, negative = inhibition, usual class: inhibitors; 310,000 tested, 3.5% active; AID 1490;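 also: the enzyme is Sfp with the accession as filed and its product quenches rhodamine fluorescence; potency is read from the fitted curve at half-maximal effect; 0% = enzyme reaction without inhibitor and -100% = no enzyme wells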
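Fluorescence-quenching assay with 15 nM Sfp, 5 uM rhodamine-CoA and 12.5 uM BHQ-2-labelled ybbR peptide in pH 7.6 Hepes/MgCl2 buffer. Enzyme was pre-incubated with compound for 15 min at room temperature. Rate was taken from the 30-min fluorescence change (525/598 nm).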
RGS12 GoLoco inh: blocks human Gai1 binding to RGS12 GoLoco peptide, red readout; Gai1:RGS12 GoLoco peptide FP, rhodamine, 10 min; Potency, µM (doses to about 61.6 µM), without a hit: at the highest dose activity, negative = inhibition, actives largely listed as inhibitors; 230,000 tested, 0.44% active; P63096; active = well fitted inhibition curve with a large enough effect, not every such curve was filed as active; inactive = no such curve, though single readings can be large or run the other way; also: potency is read from the fitted curve at half-maximal effect; nearly all actives have a fitted effect of over 30% in size
Target sequence (P63096 whole entry, looked up): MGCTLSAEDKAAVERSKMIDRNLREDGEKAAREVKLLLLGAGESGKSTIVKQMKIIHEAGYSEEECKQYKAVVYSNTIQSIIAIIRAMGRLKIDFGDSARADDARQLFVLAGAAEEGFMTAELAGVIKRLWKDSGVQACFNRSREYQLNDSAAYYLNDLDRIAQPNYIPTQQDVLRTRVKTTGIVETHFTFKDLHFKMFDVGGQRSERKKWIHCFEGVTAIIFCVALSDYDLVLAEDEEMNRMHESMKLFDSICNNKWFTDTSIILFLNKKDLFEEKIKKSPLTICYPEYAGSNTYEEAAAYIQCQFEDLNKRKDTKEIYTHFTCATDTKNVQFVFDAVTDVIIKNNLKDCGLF
ALDH1A1 block: ALDH1A1 (human) enzyme inhibition | Purified ALDH1A1, NADH fluorescence, propionaldehyde substrate | Potency, µM (top dose mostly 75.3 µM), without a hit: at the top dose activity, negative = inhibition, usual class: inhibitors | 220,000 tested, 7.3% active | AID 1030; active = well fitted inhibition curve with a large enough effect, not every such curve was filed as active; inconclusive = small, poorly fitted or top-dose-only effect, or another doubt; inactive = no such curve, though single readings can be large or run the other way;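 also: potency is read from the fitted curve at half-maximal effect; plate controls were no enzyme wells and a reference inhibitor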
NPSR antag: blocks cAMP signaling of the human neuropeptide S receptor; CHO-NPSR cells, cAMP TR-FRET, antagonist mode; Q6W5P4; AID 1461; 220,000 tested, 1% active; Potency, µM (titrated, usually from 38.3 µM), for inactives: at the highest dose activity change, negative = inhibition, actives largely listed as inhibitors; also: potency is read from the fitted curve at half-maximal effect; nearly all actives have a fitted effect of over 50% in size
JMJD2E inh: blocks human JMJD2E demethylase activity; B2RXH2; AID 2147; Potency, µM (series often up to 57.1 µM), for inactives: at the top dose activity change, negative = inhibition, actives largely listed as inhibitors; 230,000 tested, 1.6% active; JMJD2E catalytic domain, FDH-coupled NADH fluorescence (FDH is formaldehyde dehydrogenase);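 also: potency is read from the fitted curve at half-maximal effect; 0% = wells with enzyme and -100% = buffer wells without enzyme; nearly all actives have a fitted effect of over 50% in size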
Target sequence (B2RXH2 1-337 limits assumed): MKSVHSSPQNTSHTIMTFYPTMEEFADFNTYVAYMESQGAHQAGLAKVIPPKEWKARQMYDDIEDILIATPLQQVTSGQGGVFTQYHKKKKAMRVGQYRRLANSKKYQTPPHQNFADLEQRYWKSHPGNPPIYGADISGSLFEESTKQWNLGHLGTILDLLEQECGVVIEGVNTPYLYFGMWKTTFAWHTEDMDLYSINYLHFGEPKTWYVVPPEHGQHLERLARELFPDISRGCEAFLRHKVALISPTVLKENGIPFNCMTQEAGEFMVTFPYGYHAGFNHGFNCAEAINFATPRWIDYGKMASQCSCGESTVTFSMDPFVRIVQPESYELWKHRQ
Coupling enz: inhibits coupling enzyme system, counter-screen for aldolase hits. 290,000 tested, 0.67% active. coupling enzyme system counterscreen, AmpLite Red fluorescence. AID 2472. activity change, negative = inhibition, % at 58.2 µM, hits read low; in the data active = activity change below about -30%
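Compounds tested against the coupling enzymes alone at 57.5 uM final; readout was AmpLite Red fluorescence (525/598 nm) after 20 min at RT.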
An asterisk follows results filed as active; ? = inconclusive; / = no result shown; ! = a repeat was not active; [ ] = remark or other dose. Unless noted, calls follow the shape of the dose curve; as a rule, active = well fitted curve in the direction sought with a large enough effect; inconclusive = small, poorly fitted or top-dose-only effect, or another doubt; inactive = no such curve, though single readings can be large; an effect the other way counts as inactive or inconclusive. Unless noted, % is scaled to controls: 0 for no effect and ±100 for the full control effect.

SMILES	Sfp inh	RGS12 GoLoco inh	ALDH1A1 block	NPSR antag	JMJD2E inh	Coupling enz
O=[N+]([O-])c1ccccc1/C=C/CN1CCN(Cc2ccc3c(c2)OCO3)CC1	-12.3%	/	/	/	/	-3.5
O=C(Nc1nc2c(Br)cccc2s1)C1CC1	8.4%	/	/	/	/	1.2
COc1ccc(/C=C2\SC(=O)N(CC(=O)Nc3ccc(F)cc3)C2=O)cc1O	-26.6%	/	/	/	/	0.2
COC(=O)[C@@]1(Cc2ccc(OC)cc2)[C@@H]2[C@@H](CC(=O)[C@H]2CC(=O)C(=O)N(C)C)CN1C(=O)c1ccccc1	-1.3%	4.3%	17.6%	1.3%	-12.5%	-0.6
COc1ccc(CCNC(=O)c2ccc(CNS(=O)(=O)c3cccc(Cl)c3)cc2)cc1OC	-19.1%	-9.3%	3.55µM*	6.6%	-0.1%	10.4
CCn1c(=O)c(C(=O)NCc2ccccc2)c(O)c2ccccc21	-9.1%	/	/	/	/	-0.6
CCOc1ccc(N(CC(=O)NCCSCc2ccccc2)S(C)(=O)=O)cc1	8.0%	/	/	/	/	-1.7
COC(=O)N1CCC2(CC1)CN(C(=O)Nc1cccc(F)c1)C2	15.4%	-0.1%	24.2%	/	/	2.1
O=C1COc2ccc(-c3csc(NCC4CCCO4)n3)cc2N1 (stereo unspecified)	-18.5%	4.9%	5.8%	-10.4%[46.1 µM]	2.6%	-4.4
O=c1[nH]c(CSc2ncn[nH]2)nc2ccccc12	-9.5%	0.4%	/	6.0%	-16.6%	4.4
CCOc1cc(/C=C\[N+](=O)[O-])ccc1OCC(=O)Nc1ccccc1C	2µM*	-6.1%	-6.0%	3.98µM*	3.6%	1.7
O=[N+]([O-])c1cccc(S(=O)(=O)c2cccc([N+](=O)[O-])c2)c1	8.2%	6.7%	-2.5%	13.0%	4.1%	-3.8
O=C(/C=C/c1ccc(F)cc1)NCCc1ccc2c(c1)OCCO2	1.5%	-26.6%	5.7%	5.6%	-1.9%	1.0
CCn1c(SCC(=O)N/N=C/C(C)=C/c2ccco2)nnc1-c1ccccc1	-15.2%	2.7%	20µM*	-14.8%[46.1 µM]	2.0%	-14.4
COc1ccc(S(=O)(=O)n2oc(=O)cc2-c2ccccc2)cc1	2.2%	-8.6%	?	-0.8%[46.1 µM]	-4.0%	0.9
CC12CCC(C(=O)NNc3ccc([N+](=O)[O-])cc3)(CC1=O)C2(C)C (stereo unspecified)	-25.9%	-3.0%	?	7.9%	-17.6%	3.1
CCCc1cc(=O)n2nc(N3CCC(C(=O)Nc4cccc(C(C)=O)c4)CC3)sc2n1	11.0%	/	/	/	/	/
CCOC(=O)c1c(NC(C)=O)sc2c1CCC(C=O)=C2Sc1ccccc1	50.1µM*	-17.4%	5.01µM*	?	-7.4%	-0.2
O=C(O)C1CC=CCC1C(=O)Nc1ccccc1 (stereo unspecified)	6.6%	1.1%	-11.4%	1.3%[46.1 µM]	-0.4%	6.2
CC1(C(=O)O)CC(C)(C(=O)O)CC(C)(C(=O)O)C1 (stereo unspecified)	7.6%	1.4%	7.4%	-2.9%[46.1 µM]	0.7%	-2.1
CCN(CC)CCN1C(=O)C(O)=C(C(C)=O)C1c1ccc(OC)c(OC)c1 (stereo unspecified)	-7.9%	-7.3%	17.8µM*	2.3%[46.1 µM]	-15.8%	-1.4
CC(=O)c1cccc(NC(=S)NC(=O)c2ccc(Cl)cc2)c1	-25.7%	2.2%	25.1µM*	0.2%	-3.0%	1.6
CCC(C)NC(=O)C(Sc1ccccc1)c1ccccc1 (stereo unspecified)	6.7%	-7.3%	?	11.1%	?	-1.1
Cc1oc2c(O)c(O)ccc2c(=O)c1-c1cnn(-c2ccccc2)c1	?	2.24µM*	28.2µM*	-0.4%[46.1 µM]	5.5%	-7.1
Cc1ccc(NC(=O)c2cc(NC(=O)C3CC=CCC3C(=O)O)ccc2N2CCOCC2)cc1 (stereo unspecified)	19.9%	8.1%	12.6µM*	-2.4%[46.1 µM]	9.2%	4.2
SMILES	Sfp inh	RGS12 GoLoco inh	ALDH1A1 block	NPSR antag	JMJD2E inh	Coupling enz
CC1=NOC(=O)/C1=C/c1ccc(-c2ccc(Cl)cc2)o1	31.6µM*	-6.6%	3.98µM*	?	?	1.0
CCOc1ccc(-c2csc(Cn3c(CN4CCN(C)CC4)nc4ccccc4c3=O)n2)cc1	?	/	14.1µM*	22.6%[46.1 µM]	-7.7%	-4.7
CN(C)c1cc2c(c(N(C)C)c1)C(=O)c1ccccc1C2=O	?	31.1%	0.708µM*	?	-1.8%	-16.2
O=C(Nc1ccc2c(c1)nc1n2CCN(Cc2ccccc2)C1)c1cccs1	-9.9%	19.8%	?	-13.1%[46.1 µM]	?	0.6
Cc1[nH]nc2c1C1(C(=O)Nc3ccc([N+](=O)[O-])cc31)C(C#N)=C(N)O2 (stereo unspecified)	16.7%	-1.6%	8.4%	-7.4%[46.1 µM]	3.0%	7.2
COc1ccc(C2CC(c3cccs3)=NN2S(C)(=O)=O)cc1OC (stereo unspecified)	13.4%	122.8%	-4.6%	3.8%	-4.0%	1.0
CN1c2cccc3cccc(c23)N(C)C1(C)C	-23.2%	-26.1%	?	-20.6%[46.1 µM]	?	-33.2*
Cc1ccc(C2=NC3(CCCCC3)NC2=S)cc1	13.6%	-0.9%	7.3%	16.1%	11.6%	4.9
CSCC[C@H](NC(=O)[C@@H](NC(=O)[C@H](CCC(=O)O)NC(=O)[C@H](CCSC)NC(=O)[C@H](CC(N)=O)NC(=O)[C@H](CCC(=O)O)NC(=O)[C@H](CC(N)=O)NC(=O)[C@H](CO)NC(=O)[C@H](C)N)[C@@H](C)O)C(=O)O	-3.4%	/	/	/	/	-3.4
CSc1ccc(CN(C)C(C)C(=O)NCc2ccccc2)cc1 (stereo unspecified)	8.8%	-1.9%	-7.1%	-18.8%	11.8%	-1.6
CN(C)CCCN(C(=O)c1ccc(S(=O)(=O)N(C)C2CCCCC2)cc1)c1nc2ccc(Br)cc2s1	39.8µM*	/	/	/	/	/
COC(=O)c1cc(=O)n(Cc2ccco2)c(=Nc2ccc(F)cc2)s1	?	-4.8%	11.2µM*	?	-5.9%	3.7
N#Cc1cc([N+](=O)[O-])ccc1NC(=O)COC(=O)C12CC3CC(CC(C3)C1)C2	?	-4.1%	22.4µM*	16.0%	-0.7%	1.5
CCN(CC)S(=O)(=O)c1ccc(Oc2ccccc2)cc1	-4.0%	7.8%	3.4%	-14.5%[46.1 µM]	6.6%	0.6
COc1ccc(Cc2ccccc2C(=O)O)c2ccccc12	/	-1.5%[14.2 µM]	8.4%[13.5 µM]	/	/	/
CC(C)NC(=O)c1cnc(N2CCN(c3ccccn3)CC2)c2ccccc12	-1.0%	-0.1%	31.6µM*	-2.8%[46.1 µM]	-6.4%	3.0
COc1cccc(-n2c(SCc3cc(=O)oc4cc(O)c(O)cc34)nc3ccccc3c2=O)c1	-16.2%	2.1%	?	-14.6%	12.6µM*	6.9
Cc1oc2c(O)c(O)ccc2c(=O)c1-c1ccccc1	50.1µM*	-17.0%	/	7.6%	12.6µM*	-12.0
Cc1[nH]cnc1CSCCN	7.08µM*	0.5%	-4.4%	-11.1%[46.1 µM]	-9.7%	1.6
Nc1cc(N)nc(SCC(=O)c2ccccc2)n1	9.4%	7.1%	?	-3.3%[46.1 µM]	2.0%	-0.3
Cc1c(C(=O)Nc2ccc(S(=O)(=O)N3CCOCC3)cc2)cccc1[N+](=O)[O-]	13.2%	/	/	/	/	-0.4
CCOCC(=O)Nc1ccc(C)c(Cl)c1	1.9%	-4.7%	25.1µM*	-0.7%[46.1 µM]	-5.4%	2.4
COc1cc(/C=C2\SC(=O)N(CC(=O)Nc3cccc(C)c3)C2=O)cc([N+](=O)[O-])c1O	1.2%	4.1%	22.4µM*	-50.7%	-1.8%	0.6
CC1=NOC(=O)/C1=C\c1ccc(-c2ccc(Br)cc2)o1	44.7µM*	8.4%	10µM*	-45.2%	?	0.9
NC(=O)CSc1nnc(COc2cccc3ccccc23)o1	11.2%	/	/	/	/	-0.1
Cc1cc(O)c2c(c1)C(=O)c1cccc(O)c1C2=O	-6.7%	3.5%	12.6µM*!	11.7%	?	0.9
